From PubChem
Only some compounds are listed: those with a hit (about 2.2% of all), similar ones and a draw of the others.
Giardia killer – Small Molecules that selectively kill Giardia lamblia: qHTS | actives 0.15% (n = 340,000) | activity change, % at 7.66 µM, hits read low | Giardia lamblia trophozoite viability; in the data active means activity change below about -80%; inconclusive means between about -30% and that limit;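 further: parasites exposed to compound for two days anaerobically before the ATP read; on the % scale 0 is the no-effect control and ±100 the full control effect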
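Trophozoites 100 cells/well + cpd; 48 hrs, 37 deg C, anaerobic. ATPLite 1-Step added, 15-30 min RT, luminescence read (ATP-based viability).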
IL-2 act – qHTS of IL-2 Activators; IL-2 activation reporter assay, cell-based qHTS; stimulated with anti-CD3/CD4/CD28 beads; in transgenic mouse T cells; activation, % (series mostly up to about 46 µM); actives 0.065% (n = 360,000); AID 652025, 2013; in the data active means activation above about 50%; inconclusive means mostly about 30% to 49%; further: 0% is about no effect
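Readout: EGFP and DsRed signals by fluorescent plate cytometry. Unstimulated transgenic mouse T cells received compound 60 min before antibody-bead stimulation, then incubated 18 h at 37 degrees C.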
BRCA1 expr act – qHTS Assay to Identify Small Molecule Activators of BRCA1 Expression; MCF7-BRCA1-FFLuc reporter, luminescence, 48 h; response scale: scaled: vehicle 0%, 10 µM genistein 100%; Potency, µM (top dose mostly 46.1 µM), for the others: at the highest dose activation, actives largely listed as activators; actives 1.1% (n = 380,000); further: potency means the concentration at half of the fitted maximal effect; nearly all actives have a fitted effect of over 80% in size
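Luminescence from a BRCA1-driven firefly luciferase in MCF7 cells was the read-out, taken 15 min after substrate addition following 48 h compound exposure at 37 °C. Data were normalized to a 10 microM genistein control and DMSO vehicle.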
rTrxR1 inhibitor – qHTS Assay for Inhibitors of Mammalian Selenoprotein Thioredoxin Reductase 1 (TrxR1): qHTS; AID 588453, 2011; Thioredoxin reductase 1, cytoplasmic (Rattus norvegicus), O89049; recombinant rTrxR1, NADPH fluorescence consumption, selenite substrate; actives 1% (n = 390,000); Potency, µM (doses to about 114 µM), inactives show at the top dose activity change, negative = inhibition, most hits filed as inhibitors; further: potency means the concentration at half of the fitted maximal effect; on the % scale 0 is the no-effect control and ±100 the full control effect; nearly all actives have a fitted effect of over 65% in size
Target sequence (O89049 whole entry, looked up): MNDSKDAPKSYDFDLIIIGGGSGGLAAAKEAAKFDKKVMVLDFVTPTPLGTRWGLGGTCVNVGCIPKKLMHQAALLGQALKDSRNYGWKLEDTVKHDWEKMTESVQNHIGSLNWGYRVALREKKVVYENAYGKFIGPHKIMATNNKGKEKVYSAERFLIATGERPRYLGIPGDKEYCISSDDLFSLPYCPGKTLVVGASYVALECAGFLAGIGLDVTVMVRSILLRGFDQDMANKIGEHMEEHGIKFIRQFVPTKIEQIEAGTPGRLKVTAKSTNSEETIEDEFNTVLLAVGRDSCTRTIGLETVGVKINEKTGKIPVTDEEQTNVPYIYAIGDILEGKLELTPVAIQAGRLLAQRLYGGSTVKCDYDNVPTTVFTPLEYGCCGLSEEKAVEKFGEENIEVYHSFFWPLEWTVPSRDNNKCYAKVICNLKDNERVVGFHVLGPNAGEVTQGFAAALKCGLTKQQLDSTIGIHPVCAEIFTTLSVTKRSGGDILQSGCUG
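Rat TrxR1 (90 nM in the dispensed reagent) was pre-reduced with 400 uM NADPH for 5 min at room temperature, then incubated with compound for 15 min. After 400 uM selenite was added, NADPH fluorescence (Ex 340/Em 450 nm) was followed for 8 min.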
TrxR1 substrate – qHTS Assay for Substrates of Mammalian Selenoprotein Thioredoxin Reductase 1 (TrxR1): qHTS. Thioredoxin reductase 1, cytoplasmic (Rattus norvegicus), O89049. purified TrxR1 substrate turnover, NADPH consumption readout. Potency, µM (top dose mostly 114 µM), without a hit: at the top dose activity change, negative = substrate turnover. actives 0.01% (n = 390,000). AID 588456, 2011; further: potency means the concentration at half of the fitted maximal effect; on the % scale 0 is the no-effect control and ±100 the full control effect; nearly all actives have a fitted effect of over 50% in size
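Rat TrxR1, dispensed at 90 nM, was prereduced with 400 uM NADPH (final) for 5 min at ~22 deg C, then incubated with compound 15 min before 400 uM selenite. A first-read NADPH fluorescence drop versus no-compound background flagged substrates.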
IDH1 R132H inh – qHTS for Inhibitors of mutant isocitrate dehydrogenase 1 (IDH1): qHTS. Potency, µM (doses to about 76.6 µM), for inactives: at the top dose activity change, negative = inhibition, most hits filed as inhibitors. Isocitrate dehydrogenase [NADP] cytoplasmic (Homo sapiens), O75874. AID 602179, 2012. actives 0.093% (n = 390,000). IDH1-R132H enzyme, NADPH consumption, diaphorase/resazurin fluorescence; further: potency means the concentration at half of the fitted maximal effect; on the % scale 0 is the no-effect control and ±100 the full control effect; nearly all actives have a fitted effect of over 65% in size
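IDH1-R132H (0.5 ug/mL) preincubated 30 min with compound, then NADPH (0.016 mM) and alpha-KG (2 mM) added; 80 min at RT, pH 7.5. Remaining NADPH coupled via diaphorase/resazurin to fluorescence (540/590 nm); concentration-response curves normalized to no-enzyme control.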
Numbers without * were called inactive; ? = inconclusive; . = not tested or not shown; ! = not confirmed by another sample; [ ] = another dose, or the depositor's remark. Unless noted, the call rests on the fitted dose curve; in most records, active means well fitted curve in the direction sought with a large enough effect; inconclusive means small, poorly fitted or top-dose-only effect, or another doubt; inactive means no such curve, though single readings can be large; an effect the other way counts as inactive or inconclusive.

SMILES	Giardia killer	IL-2 act	BRCA1 expr act	rTrxR1 inhibitor	TrxR1 substrate	IDH1 R132H inh
CCCn1ccc2c(OCC(=O)NCc3ccccc3Cl)cccc2c1=O	.	.	0%	4%[57.1 µM]	4%[57.1 µM]	8%
Cn1cnc([N+](=O)[O-])c1Sc1nnc(-c2cccnc2)n1C	-20	-2	3%	0.63µM*	6%[57.1 µM]	0%
COc1ccc(/C=C/C(=O)Nc2ccc3nc(N4CCC(C)CC4)cc(C)c3c2)cc1OC	.	.	.	42%	4%	0%
CCCCCCC[n+]1c(/C=C/c2ccc(N(C)C)cc2)sc2ccccc21	.	.	-12%	-25%	1%	.
O=C(c1ccccc1)c1cc2cc(Cl)ccc2[nH]1	-5	-1	10µM*	-13%	7%	9%
[O-][n+]1c2ccccc2c2n1CCN=C2c1ccc(Cl)cc1	-84*	-1	-11%	0%[57.1 µM]	8%[57.1 µM]	8%
Cc1nnc(SCC(=O)Nc2nsc(-c3ccc(C(C)(C)C)cc3)n2)s1	-4	-3	1.1µM*	13%[57.1 µM]	6%[57.1 µM]	-8%
Cc1ccccc1Nc1nc(N)nc(COC(=O)c2ccccc2)n1	0	-2	14µM*	-5%	-9%	2%
Cc1ccc(SC(=O)c2c(C)noc2-c2cc(C)on2)cc1	-4	-2	-17%	40µM*	-6%	5%
O=C(N/N=C/c1ccccc1C(F)(F)F)c1ccc2nc[nH]c2c1	10	-2	7.1µM*	-11%	-11%	0%
CCc1ccc(/C=N/N2CCN(c3ccccn3)CC2)cc1	-18	0	13µM*	33%	2%	17%
CC(=O)c1ccc(OC(=O)COc2ccccc2Cl)cc1	-8	-1	-14%	18µM*	2%	10%
CCOC(=O)c1sc(=NC(=O)CCSc2ccccc2)n(C)c1C	7	-1	10µM*	16%[57.1 µM]	-7%	9%
S=C(NCCc1c[nH]c2ccccc12)NC1CCCC1	-15	1	18%	-17%	-6%	0%
Oc1c(C(c2ccccc2)N2CCOCC2)ccc2ccccc12 (configuration not stated)	2	-1	-3%	3.2µM*	-12%	31%
Cc1ccc(CNC(=O)Nc2ccccc2)c(C)c1	5	-3	?	6%	2%[0.457 µM]	-1%
O=[N+]([O-])c1ccc(-c2nn(-c3ccccc3)cc2/C=N/n2c(-c3ccncc3)n[nH]c2=S)cc1	-3	0	-3%	14%	-1%	-6%
O=C(COc1ccccc1Cl)NCc1ccco1	1	-2	47%	-2%	10%[0.457 µM]	-2%
CC(=O)NC(Cc1ccc([N+](=O)[O-])cc1)C(=O)NCC(N)C(=O)c1ccccc1 (configuration not stated)	.	.	-41%	4%	1%	.
CCN1CCN(CC(=O)Nc2nc3ccc(C)cc3s2)CC1	3	0	36%	22%	-2%	-2%
Brc1cc(Br)c[n+](CCc2ccccc2)c1	.	.	.	5%	3%	.
Cc1c(Cl)cnc(NC(=O)COC(=O)C(NC(=O)c2ccco2)C(C)C)c1Cl (configuration not stated)	11	1	-1%	50µM*	1%	6%
O=C(c1ccc([N+](=O)[O-])cc1)N1c2ncnn2C2(CCCCC2)[C@@H]2CCCC[C@@H]21	.	.	.	34%	7%	0%
O=C(COC(=O)c1c[nH]c2ccccc12)NC1CCCC1	2	0	7%	31%	0%	-7%
O=C(N/N=C/c1ccc([N+](=O)[O-])o1)c1cc2ccccc2o1	-96*	0	-69%	-8%	0%	5%
SMILES	Giardia killer	IL-2 act	BRCA1 expr act	rTrxR1 inhibitor	TrxR1 substrate	IDH1 R132H inh
COc1ccc(-c2c(C#N)c(SCC(=O)Nc3ccccc3C)nc(C)c2C(=O)Nc2ccccc2)cc1OC	.	.	.	78%	59%	14%
COc1ccccc1CCNC(=O)C1CCC(=O)N(Cc2ccccc2OC)C1 (configuration not stated)	0	-1	1%	?	-11%	6%
CCOC(=O)c1c(S(=O)(=O)N2CCCC(C(=O)N3CCN(c4cc(C)ccc4C)CC3)C2)c(C)n(C)c1C (configuration not stated)	.	.	.	1%[57.1 µM]	-5%[57.1 µM]	-12%
Nc1c(-c2ccc3c(c2)OCCO3)oc2ccccc2c1=O	-19	-4	2.5µM*	-6%[57.1 µM]	12%	3%
CCc1ccccc1NC(=O)c1cc(S(=O)(=O)N2CCCc3ccccc32)ccc1F	.	.	.	26%[57.1 µM]	5%[57.1 µM]	-4%
O=[N+]([O-])c1c(Nc2ccccc2O)cc(Cl)c2nonc12	13	-5	-96%	0.71µM*	-1%	0%
Clc1nc(CN2CCCCC2)nc2sc3c(c12)CCCC3	17	-1	-32%	4µM*	11%	-5%
CCOC(=O)N1CCN(C(=O)C2CCN(C(=O)c3ccccc3C)CC2)CC1	12	-1	-20%	2.5µM*	6%	0%
Cc1ccc(C(=O)C[n+]2cccc3cccc(O)c32)cc1	.	.	.	2%	3%	.
CCCCCCNC(=O)c1cc(-c2ccco2)nc2ccccc12	4	-3	-3%	3.5µM*	104%	5%
S=c1[nH]nc(-c2ccncc2)n1/N=C/c1cn(-c2ccccc2)nc1-c1ccccc1	-4	3	13µM*	-12%	-10%	-1%
N/C(=N\OC(=O)/C=C/c1ccccc1)c1ccc(Cl)cc1	-9	4	49%	16%[57.1 µM]	0%[57.1 µM]	-4%
O=C(/C=C/c1ccccc1)Nc1cccnc1Cl	-7	2	10µM*	14%[57.1 µM]	-8%	5%
COC(=O)CN1C(=O)S/C(=C/c2cc(C)n(C)c2C)C1=O	-4	-2	13µM*	-21%[57.1 µM]	3%[57.1 µM]	4%
CCNc1ccc(/C=C/c2ccnc3ccccc23)cc1	.	.	44%	-10%[0.0914 µM]	-11%	.
Cc1ccc(S(=O)(=O)C(CNS(=O)(=O)c2ccc(F)c(C)c2)c2cccs2)cc1 (configuration not stated)	.	.	.	?	-4%[57.1 µM]	-4%
Cc1ccc(/C(N)=N/OC(=O)c2ccc3c(c2)OCO3)cc1	-3	-3	?	19%[57.1 µM]	11%[57.1 µM]	5%
COc1cc(S(=O)(=O)Nc2ccc(C)cc2)ccc1N=Cc1c(C)c(C#N)c(=O)n(C)c1O	24	448*	18%	7%[57.1 µM]	-2%[57.1 µM]	8%
O=c1[nH]c(SCc2c(F)cccc2Cl)nc2c1CCC2	.	.	.	12%	-3%	.
CCN(CC)S(=O)(=O)c1cccc(NC(=O)COC(=O)/C=C/c2ccco2)c1	-21	-2	-21%	?	-10%	2%
